Results taken from a collection of fitness landscapes (doi:10.1126/science.1257360).
Whole data set: some 140,000 sequences, median “enrichment ratio after two sorts for PhoP signalling” near 0, cut for the highest 2% near 11. The full list was thinned out, with the highest values kept by preference.

B1: PhoQ; a variant is named by its letters at X, in order, P23837 (parent)
chain: MKKLLRLFFPLSLRVRFLLATAAVVLVLSLAYGMVALIGYSVSFDKTTFRLLRGESNLFYTLAKWENNKLHVELPENIDKQSPTMTLIYDENGQLLWAQRDVPWLMKMIQPDWLKSNGFHEIEADVNDTSLLLSGDHSIQQQLQEVREDDDDAEMTHSVAVNVYPATSRMPKLTIVVVDTIPVELKSSYMVWSWFIYVLSANLLLVIPLLWVAAWWSLRPIEALAKEVRELEEHNRELLNPATTRELTSLVRNLNRLLKSERERYDKYRTTLTDLTHSLKTPLXXLQXXLRSLRSEKMSVSDAEPVMLEQISRISQQIGYYLHRASMRGGTLLSRELHPVAPLLDNLTSALNKVYQRKGVNISLDISPEISFVGEQNDFVEVMGNVLDNACKYCLEFVEISARQTDEHLYIVVEDDGPGIPLSKREVIFDRGQRVDTLRPGQGVGLAVAREITEQYEGKIVAGESMLGGARMEVIFGRQHSAPKDE

Variants of: B1
Assay: enrichment ratio after two sorts for PhoP signalling (ratio (wild type AVST 3.29)); higher = more functional
Details: with PhoP (E. coli)

Variant	enrichment ratio
DQCP	≤ 0.25
HGEI	≤ 0.25
SWKP	≤ 0.25
WESM	≤ 0.25
STLY	13.1
SPLD	≤ 0.25
SELD	14
SEAA	14.3
SEAD	5.48
STAA	4.26
SPLY	≤ 0.25
SEET	6.48
SENT	2.04
SEAT	13.6
YTLY	1.95
KYLD	≤ 0.25
DWIM	≤ 0.25
NPSS	≤ 0.25
FFHH	0.731
TYSH	1.78
NQDR	≤ 0.25
LYHC	≤ 0.25
YVNL	≤ 0.25
RKNY	≤ 0.25
MNMF	≤ 0.25
FCKG	≤ 0.25

Variant	enrichment ratio
TKCC	13.1
HNNH	≤ 0.25
ANCC	0.324
TKNW	≤ 0.25
HKNI	≤ 0.25
TKNH	11.4
HKCC	≤ 0.25
TKNI	13.3
MKCC	≤ 0.25
HNCC	≤ 0.25
HKNH	≤ 0.25
AKCC	15.2
KKAH	≤ 0.25
LSQM	≤ 0.25
NLVR	≤ 0.25
SGPQ	≤ 0.25
FWSM	≤ 0.25
VAFK	≤ 0.25
MYIN	≤ 0.25
EPPF	≤ 0.25
IMLD	≤ 0.25
EQCC	≤ 0.25
NQCC	≤ 0.25
KKNM	≤ 0.25
AQCC	32.6
HKNM	≤ 0.25

Variant	enrichment ratio
TKNM	31.9
YTTI	≤ 0.25
TTTI	22.1
GVTI	4.7
GTTI	13.5
TTTA	5.71
ITTI	≤ 0.25
PPTP	≤ 0.25
GSSI	14.1
GSSK	≤ 0.25
GSTG	≤ 0.25
NGSI	≤ 0.25
TGSI	19.6
RGSI	≤ 0.25
GGSI	12.3
GQSI	≤ 0.25
NISI	≤ 0.25
MYCI	≤ 0.25
LDCF	≤ 0.25
DHSM	≤ 0.25
GYII	0.285
YTII	≤ 0.25
GNII	8.44
GGII	1.19
GCII	18.2
GTII	13.8
